Experimental data published in paper PMC7862700, “An all-to-all approach to the identification of sequence-specific readers for epigenetic DNA modifications on cytosine”.

Columns and labels:
Assay in all cases: DAPPL (digital affinity profiling via proximity ligation, sequencing); 10 mM Tris-HCl pH 7.5, 50 mM NaCl, 1 mM DTT, 4% glycerol, room temperature, 30 min; GST-TFs on glutathione beads, 16-mer random dsDNA library, 0.1% formaldehyde crosslink after washing; high values mean tight binding
FLI1 = target: T1, FLI1 (Homo sapiens, UniProt Q01543 1-452); settings: protein: recombinant; tags: N-terminal GST; dsDNA, one strand shown
T1 sequence: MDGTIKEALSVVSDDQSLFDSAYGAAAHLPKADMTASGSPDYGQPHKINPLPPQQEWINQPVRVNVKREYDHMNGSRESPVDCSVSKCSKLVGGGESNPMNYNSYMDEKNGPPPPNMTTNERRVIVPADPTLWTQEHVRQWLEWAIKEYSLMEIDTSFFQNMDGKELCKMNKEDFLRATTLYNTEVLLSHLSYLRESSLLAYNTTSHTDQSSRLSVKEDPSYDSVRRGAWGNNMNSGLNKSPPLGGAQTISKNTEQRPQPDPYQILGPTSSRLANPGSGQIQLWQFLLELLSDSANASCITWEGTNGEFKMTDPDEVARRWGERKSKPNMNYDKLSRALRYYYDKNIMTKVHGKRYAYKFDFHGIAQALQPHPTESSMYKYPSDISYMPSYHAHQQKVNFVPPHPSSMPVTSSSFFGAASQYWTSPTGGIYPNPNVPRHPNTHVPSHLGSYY
How it was run: (§1)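 Yeast served to express human transcription factors as GST fusions, which were then captured on glutathione beads and labelled with DNA barcodes. Pooled with a tag-only sample, they were incubated with 200 nmole of a 16-mer random double-stranded DNA library for 30 min at room temperature in Tris/NaCl/DTT/glycerol buffer, washed, crosslinked with 0.1% formaldehyde, ligated by proximity, amplified by PCR and sequenced. Dividing each hexamer's read frequency for a factor by its frequency for the tag-only sample gives the binding signal.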

ELK1 = target: T2, ELK1 (Homo sapiens, UniProt P19419 1-428); settings: protein: recombinant; tags: N-terminal GST; dsDNA, one strand shown
T2 sequence: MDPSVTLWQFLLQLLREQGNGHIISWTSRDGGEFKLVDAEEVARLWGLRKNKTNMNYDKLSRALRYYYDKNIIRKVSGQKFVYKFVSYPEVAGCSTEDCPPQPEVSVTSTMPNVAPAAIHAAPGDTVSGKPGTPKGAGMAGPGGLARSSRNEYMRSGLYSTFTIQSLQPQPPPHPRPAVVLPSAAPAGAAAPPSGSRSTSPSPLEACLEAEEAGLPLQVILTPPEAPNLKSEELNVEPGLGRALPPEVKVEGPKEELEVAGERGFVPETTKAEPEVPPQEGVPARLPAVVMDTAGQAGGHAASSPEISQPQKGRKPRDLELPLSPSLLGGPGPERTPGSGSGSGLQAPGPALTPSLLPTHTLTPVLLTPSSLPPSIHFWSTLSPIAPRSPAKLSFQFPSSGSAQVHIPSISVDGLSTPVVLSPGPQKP
How it was run: as §1

GABPA = target: T3, GABPA (Homo sapiens, UniProt Q06546 1-454); settings: protein: recombinant; tags: N-terminal GST; dsDNA, one strand shown
T3 sequence: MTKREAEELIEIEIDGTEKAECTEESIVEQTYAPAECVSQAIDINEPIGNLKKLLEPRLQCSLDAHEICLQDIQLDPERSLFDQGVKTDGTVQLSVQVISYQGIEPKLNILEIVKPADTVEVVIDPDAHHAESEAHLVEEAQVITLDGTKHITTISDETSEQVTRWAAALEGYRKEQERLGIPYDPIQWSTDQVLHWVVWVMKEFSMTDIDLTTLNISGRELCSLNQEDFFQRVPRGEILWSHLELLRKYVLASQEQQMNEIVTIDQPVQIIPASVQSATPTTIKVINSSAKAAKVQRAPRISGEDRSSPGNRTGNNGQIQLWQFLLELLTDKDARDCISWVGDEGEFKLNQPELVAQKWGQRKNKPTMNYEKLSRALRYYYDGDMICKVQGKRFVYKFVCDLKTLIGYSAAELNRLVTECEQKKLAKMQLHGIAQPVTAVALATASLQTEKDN
How it was run: as §1

ERG = target: T4, ERG (Homo sapiens, UniProt P11308 1-479); settings: protein: recombinant; tags: N-terminal GST; dsDNA, one strand shown
T4 sequence: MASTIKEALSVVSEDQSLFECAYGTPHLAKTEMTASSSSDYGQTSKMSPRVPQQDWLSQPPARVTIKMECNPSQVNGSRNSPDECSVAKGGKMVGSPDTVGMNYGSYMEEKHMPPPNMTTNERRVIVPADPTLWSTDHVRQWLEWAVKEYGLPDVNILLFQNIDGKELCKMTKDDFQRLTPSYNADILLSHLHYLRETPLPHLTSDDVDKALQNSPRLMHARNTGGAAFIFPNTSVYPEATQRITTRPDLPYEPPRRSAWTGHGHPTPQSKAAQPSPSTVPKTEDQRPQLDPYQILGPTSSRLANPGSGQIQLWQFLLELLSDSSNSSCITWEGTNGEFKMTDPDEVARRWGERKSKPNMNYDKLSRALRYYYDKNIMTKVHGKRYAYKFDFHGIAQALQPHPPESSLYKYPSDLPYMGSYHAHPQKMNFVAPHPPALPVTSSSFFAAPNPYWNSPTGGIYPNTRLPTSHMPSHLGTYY
How it was run: as §1

ELF1 = ELF1 (Homo sapiens, UniProt P32519 1-619); settings: protein: recombinant; tags: N-terminal GST; dsDNA, one strand shown
How it was run: as §1

EHF = target: T5, EHF (Homo sapiens, UniProt Q9NZC4 1-300); settings: protein: recombinant; tags: N-terminal GST; dsDNA, one strand shown
T5 sequence: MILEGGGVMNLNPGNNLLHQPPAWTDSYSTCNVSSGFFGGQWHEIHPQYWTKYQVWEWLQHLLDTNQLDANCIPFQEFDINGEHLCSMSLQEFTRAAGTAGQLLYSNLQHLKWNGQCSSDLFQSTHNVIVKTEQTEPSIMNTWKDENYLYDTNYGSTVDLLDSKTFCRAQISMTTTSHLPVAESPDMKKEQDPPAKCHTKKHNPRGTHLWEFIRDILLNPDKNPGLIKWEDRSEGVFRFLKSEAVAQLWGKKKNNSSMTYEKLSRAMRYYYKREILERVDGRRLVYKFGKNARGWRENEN
How it was run: as §1

SPI1 = SPI1 (Homo sapiens, UniProt P17947 1-270); settings: protein: recombinant; tags: N-terminal GST; dsDNA, one strand shown
How it was run: as §1

SPIB = SPIB (Homo sapiens, UniProt Q01892 1-262); settings: protein: recombinant; tags: N-terminal GST; dsDNA, one strand shown
How it was run: as §1

ELK3 = target: T6, ELK3 (Homo sapiens, UniProt P41970 1-407); settings: protein: recombinant; tags: N-terminal GST; dsDNA, one strand shown
T6 sequence: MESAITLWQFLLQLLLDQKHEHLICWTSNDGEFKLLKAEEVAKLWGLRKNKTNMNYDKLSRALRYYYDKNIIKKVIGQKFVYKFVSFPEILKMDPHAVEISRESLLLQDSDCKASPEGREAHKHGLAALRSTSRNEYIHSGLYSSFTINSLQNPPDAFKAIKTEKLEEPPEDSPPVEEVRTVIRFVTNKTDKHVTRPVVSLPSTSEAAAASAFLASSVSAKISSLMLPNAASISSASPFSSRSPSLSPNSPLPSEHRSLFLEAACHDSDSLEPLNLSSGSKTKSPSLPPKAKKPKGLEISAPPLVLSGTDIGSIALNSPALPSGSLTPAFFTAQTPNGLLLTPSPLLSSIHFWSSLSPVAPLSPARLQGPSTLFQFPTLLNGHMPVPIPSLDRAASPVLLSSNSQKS
How it was run: as §1

FEV = target: T7, FEV (Homo sapiens, UniProt Q99581 1-238); settings: protein: recombinant; tags: N-terminal GST; dsDNA, one strand shown
T7 sequence: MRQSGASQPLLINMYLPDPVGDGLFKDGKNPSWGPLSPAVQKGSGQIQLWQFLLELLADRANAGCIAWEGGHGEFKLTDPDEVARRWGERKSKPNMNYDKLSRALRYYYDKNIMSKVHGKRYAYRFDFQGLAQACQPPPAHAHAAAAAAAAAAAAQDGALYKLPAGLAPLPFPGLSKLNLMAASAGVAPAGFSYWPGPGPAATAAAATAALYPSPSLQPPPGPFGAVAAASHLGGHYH
How it was run: as §1

ETV5 = ETV5 (Homo sapiens, UniProt P41161 1-510); settings: protein: recombinant; tags: N-terminal GST; dsDNA, one strand shown
How it was run: as §1

HSF1 = HSF1 (Homo sapiens, UniProt Q00613 1-529); settings: protein: recombinant; tags: N-terminal GST; chain copies: 3; dsDNA, one strand shown
How it was run: as §1

SPIC = target: T8, SPIC (Homo sapiens, UniProt Q8N5J4 1-248); settings: protein: recombinant; tags: N-terminal GST; dsDNA, one strand shown
T8 sequence: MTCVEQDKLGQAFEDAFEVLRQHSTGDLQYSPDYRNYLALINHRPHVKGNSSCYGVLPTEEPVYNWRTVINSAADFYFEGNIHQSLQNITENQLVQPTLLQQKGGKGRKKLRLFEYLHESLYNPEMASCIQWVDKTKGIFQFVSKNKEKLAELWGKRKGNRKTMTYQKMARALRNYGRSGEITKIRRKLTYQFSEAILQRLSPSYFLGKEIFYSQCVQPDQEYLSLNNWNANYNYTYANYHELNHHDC
How it was run: as §1

ELF4 = ELF4 (Homo sapiens, UniProt Q99607 1-663); settings: protein: recombinant; tags: N-terminal GST; dsDNA, one strand shown
How it was run: as §1

ELK4 = target: T9, ELK4 (Homo sapiens, UniProt P28324-2 1-405); settings: protein: recombinant; tags: N-terminal GST; dsDNA, one strand shown
T9 sequence: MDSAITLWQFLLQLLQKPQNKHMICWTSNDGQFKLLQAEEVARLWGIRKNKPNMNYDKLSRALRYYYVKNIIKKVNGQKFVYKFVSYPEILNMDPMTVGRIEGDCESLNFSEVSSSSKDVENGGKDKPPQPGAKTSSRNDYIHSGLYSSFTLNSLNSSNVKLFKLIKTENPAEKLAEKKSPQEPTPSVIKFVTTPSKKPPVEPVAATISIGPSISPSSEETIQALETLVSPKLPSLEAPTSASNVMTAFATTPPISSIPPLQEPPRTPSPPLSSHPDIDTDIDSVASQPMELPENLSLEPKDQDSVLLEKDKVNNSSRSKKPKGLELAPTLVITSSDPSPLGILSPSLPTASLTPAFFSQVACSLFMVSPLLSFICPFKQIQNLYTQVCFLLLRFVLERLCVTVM
How it was run: as §1

ETV2 = target: T10, ETV2 (Homo sapiens, UniProt O00321 1-342); settings: protein: recombinant; tags: N-terminal GST; dsDNA, one strand shown
T10 sequence: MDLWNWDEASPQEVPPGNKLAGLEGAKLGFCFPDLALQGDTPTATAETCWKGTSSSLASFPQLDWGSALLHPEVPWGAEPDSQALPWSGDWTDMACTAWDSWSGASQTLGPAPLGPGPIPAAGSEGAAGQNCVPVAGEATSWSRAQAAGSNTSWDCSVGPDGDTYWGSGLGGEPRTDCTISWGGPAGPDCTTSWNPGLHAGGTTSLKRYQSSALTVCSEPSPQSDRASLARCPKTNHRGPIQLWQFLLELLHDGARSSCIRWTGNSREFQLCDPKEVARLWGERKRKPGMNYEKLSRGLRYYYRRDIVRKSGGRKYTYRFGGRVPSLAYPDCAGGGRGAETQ
How it was run: as §1

ELF3 = target: T11, ELF3 (Homo sapiens, UniProt P78545 1-371); settings: protein: recombinant; tags: N-terminal GST; dsDNA, one strand shown
T11 sequence: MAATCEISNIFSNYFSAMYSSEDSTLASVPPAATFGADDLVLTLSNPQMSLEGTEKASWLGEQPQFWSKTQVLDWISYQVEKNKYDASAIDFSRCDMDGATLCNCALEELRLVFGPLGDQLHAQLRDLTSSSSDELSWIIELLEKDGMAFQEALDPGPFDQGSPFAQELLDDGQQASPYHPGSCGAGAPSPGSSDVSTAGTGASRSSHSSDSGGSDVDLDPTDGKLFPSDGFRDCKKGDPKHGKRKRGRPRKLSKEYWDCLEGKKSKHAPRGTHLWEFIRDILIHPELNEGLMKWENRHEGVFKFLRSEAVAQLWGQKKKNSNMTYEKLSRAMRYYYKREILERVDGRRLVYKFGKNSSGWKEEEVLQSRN
How it was run: as §1

CRX = CRX (Homo sapiens, UniProt O43186 1-299); settings: protein: recombinant; tags: N-terminal GST; dsDNA, one strand shown
How it was run: as §1

ETV1 = ETV1 (Homo sapiens, UniProt P50549 1-477); settings: protein: recombinant; tags: N-terminal GST; dsDNA, one strand shown
How it was run: as §1

Sequence of ELF1 (P32519 whole entry): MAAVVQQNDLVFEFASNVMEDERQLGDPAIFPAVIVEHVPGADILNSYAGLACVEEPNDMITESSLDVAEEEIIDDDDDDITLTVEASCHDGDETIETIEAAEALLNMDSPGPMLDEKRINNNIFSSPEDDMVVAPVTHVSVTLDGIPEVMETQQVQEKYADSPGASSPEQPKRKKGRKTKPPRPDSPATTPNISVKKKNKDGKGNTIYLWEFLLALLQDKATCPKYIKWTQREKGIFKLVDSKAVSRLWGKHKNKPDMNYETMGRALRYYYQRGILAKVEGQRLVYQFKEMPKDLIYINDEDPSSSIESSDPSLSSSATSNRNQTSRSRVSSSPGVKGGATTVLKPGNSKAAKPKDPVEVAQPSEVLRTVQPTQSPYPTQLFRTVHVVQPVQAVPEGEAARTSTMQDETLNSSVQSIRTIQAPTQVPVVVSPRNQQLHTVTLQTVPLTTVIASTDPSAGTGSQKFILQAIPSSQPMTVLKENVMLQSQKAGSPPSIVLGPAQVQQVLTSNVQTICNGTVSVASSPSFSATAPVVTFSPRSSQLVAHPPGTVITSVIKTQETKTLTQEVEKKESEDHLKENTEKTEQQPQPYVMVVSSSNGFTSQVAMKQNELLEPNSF
Sequence of SPIB (Q01892 whole entry): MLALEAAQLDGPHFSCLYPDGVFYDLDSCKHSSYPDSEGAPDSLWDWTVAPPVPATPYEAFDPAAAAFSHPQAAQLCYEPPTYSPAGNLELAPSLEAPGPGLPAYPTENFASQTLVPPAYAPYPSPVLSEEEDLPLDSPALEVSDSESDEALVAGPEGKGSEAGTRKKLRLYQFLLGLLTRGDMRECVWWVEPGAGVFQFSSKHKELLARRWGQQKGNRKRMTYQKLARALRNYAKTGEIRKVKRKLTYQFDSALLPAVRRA
Sequence of ETV1 (P50549 whole entry): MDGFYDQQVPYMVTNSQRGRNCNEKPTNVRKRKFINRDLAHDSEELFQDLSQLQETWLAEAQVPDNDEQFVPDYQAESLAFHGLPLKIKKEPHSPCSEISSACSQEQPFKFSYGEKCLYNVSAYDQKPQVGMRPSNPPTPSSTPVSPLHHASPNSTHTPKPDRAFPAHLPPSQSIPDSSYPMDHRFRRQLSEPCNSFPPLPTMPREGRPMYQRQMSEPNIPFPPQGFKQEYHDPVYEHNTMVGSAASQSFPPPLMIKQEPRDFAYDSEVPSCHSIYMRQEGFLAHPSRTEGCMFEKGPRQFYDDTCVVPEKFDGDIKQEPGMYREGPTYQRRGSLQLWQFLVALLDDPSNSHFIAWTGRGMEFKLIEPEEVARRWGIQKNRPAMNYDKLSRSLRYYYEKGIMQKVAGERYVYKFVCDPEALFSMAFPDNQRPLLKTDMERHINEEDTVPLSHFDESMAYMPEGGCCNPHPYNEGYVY
Sequence of ETV5 (P41161 whole entry): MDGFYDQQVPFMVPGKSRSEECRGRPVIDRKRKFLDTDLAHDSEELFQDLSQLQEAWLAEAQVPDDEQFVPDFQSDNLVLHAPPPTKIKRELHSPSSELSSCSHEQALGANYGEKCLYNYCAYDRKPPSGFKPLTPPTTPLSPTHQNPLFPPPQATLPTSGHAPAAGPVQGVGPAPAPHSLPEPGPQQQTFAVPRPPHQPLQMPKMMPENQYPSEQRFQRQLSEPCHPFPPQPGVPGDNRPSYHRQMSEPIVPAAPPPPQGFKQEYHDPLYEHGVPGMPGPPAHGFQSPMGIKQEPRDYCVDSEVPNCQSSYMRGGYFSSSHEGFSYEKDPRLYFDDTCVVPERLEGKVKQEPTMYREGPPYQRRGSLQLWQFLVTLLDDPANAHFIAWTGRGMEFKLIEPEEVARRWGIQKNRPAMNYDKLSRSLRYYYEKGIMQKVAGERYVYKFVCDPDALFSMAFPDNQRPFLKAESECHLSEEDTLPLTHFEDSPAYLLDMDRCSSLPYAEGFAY
Sequence of ELF4 (Q99607 whole entry): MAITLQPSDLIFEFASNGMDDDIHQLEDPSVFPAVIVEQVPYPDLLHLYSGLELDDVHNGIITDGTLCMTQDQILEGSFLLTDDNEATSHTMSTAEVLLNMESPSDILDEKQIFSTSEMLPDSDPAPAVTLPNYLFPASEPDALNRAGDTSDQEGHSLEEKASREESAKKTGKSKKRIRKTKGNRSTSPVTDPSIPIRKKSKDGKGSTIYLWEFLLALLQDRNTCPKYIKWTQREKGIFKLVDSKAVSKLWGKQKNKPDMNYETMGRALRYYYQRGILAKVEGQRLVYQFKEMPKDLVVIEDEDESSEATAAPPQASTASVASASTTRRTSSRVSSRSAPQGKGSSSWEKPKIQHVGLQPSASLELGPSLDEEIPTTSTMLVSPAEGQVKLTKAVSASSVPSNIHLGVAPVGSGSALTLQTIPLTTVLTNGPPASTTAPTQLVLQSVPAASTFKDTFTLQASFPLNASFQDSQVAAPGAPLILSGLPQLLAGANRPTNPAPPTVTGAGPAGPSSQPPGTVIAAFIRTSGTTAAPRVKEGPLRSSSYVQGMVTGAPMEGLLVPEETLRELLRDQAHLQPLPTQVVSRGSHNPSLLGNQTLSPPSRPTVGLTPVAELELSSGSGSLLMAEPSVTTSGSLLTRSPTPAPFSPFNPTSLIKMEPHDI
Sequence of HSF1 (Q00613 whole entry): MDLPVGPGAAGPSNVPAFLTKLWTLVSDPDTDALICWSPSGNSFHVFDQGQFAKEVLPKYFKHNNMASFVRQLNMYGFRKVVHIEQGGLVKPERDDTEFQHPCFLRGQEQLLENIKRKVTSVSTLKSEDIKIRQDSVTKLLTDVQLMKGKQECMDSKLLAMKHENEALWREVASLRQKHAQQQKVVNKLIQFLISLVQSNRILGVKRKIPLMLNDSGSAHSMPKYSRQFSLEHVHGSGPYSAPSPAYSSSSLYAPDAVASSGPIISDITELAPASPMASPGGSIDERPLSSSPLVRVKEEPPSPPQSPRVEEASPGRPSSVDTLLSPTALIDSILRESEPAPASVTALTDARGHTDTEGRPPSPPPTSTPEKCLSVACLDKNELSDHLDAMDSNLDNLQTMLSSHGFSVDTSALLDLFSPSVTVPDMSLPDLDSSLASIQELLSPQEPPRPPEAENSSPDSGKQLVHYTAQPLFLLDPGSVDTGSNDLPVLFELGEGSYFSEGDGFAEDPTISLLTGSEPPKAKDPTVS
Sequence of CRX (O43186 whole entry): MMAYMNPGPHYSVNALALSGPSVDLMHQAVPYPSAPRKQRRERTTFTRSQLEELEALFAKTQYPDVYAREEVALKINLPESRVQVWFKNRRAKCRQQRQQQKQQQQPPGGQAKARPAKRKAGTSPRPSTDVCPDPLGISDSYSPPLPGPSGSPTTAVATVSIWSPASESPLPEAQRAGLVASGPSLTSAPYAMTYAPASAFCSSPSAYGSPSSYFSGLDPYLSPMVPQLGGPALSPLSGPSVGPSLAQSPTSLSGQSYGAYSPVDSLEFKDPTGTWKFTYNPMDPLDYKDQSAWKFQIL

TATTTA
binding signal (FLI1): 1.48 fold enrichment (6-mer frequency, TF over GST control)
binding signal (ELK1): 1.5 fold enrichment (6-mer frequency, TF over GST control)
binding signal (GABPA): 1.39 fold enrichment (6-mer frequency, TF over GST control)
binding signal (ERG): 1.38 fold enrichment (6-mer frequency, TF over GST control)
binding signal (ELF1): 1.42 fold enrichment (6-mer frequency, TF over GST control)
binding signal (EHF): 1.43 fold enrichment (6-mer frequency, TF over GST control)
binding signal (SPI1): 1.46 fold enrichment (6-mer frequency, TF over GST control)
binding signal (SPIB): 1.39 fold enrichment (6-mer frequency, TF over GST control)
binding signal (ELK3): 1.61 fold enrichment (6-mer frequency, TF over GST control)
binding signal (FEV): 1.4 fold enrichment (6-mer frequency, TF over GST control)
binding signal (ETV5): 1.47 fold enrichment (6-mer frequency, TF over GST control)
binding signal (HSF1): 1.75 fold enrichment (6-mer frequency, TF over GST control)
binding signal (SPIC): 1.69 fold enrichment (6-mer frequency, TF over GST control)
binding signal (ELF4): 1.45 fold enrichment (6-mer frequency, TF over GST control)
binding signal (ELK4): 1.66 fold enrichment (6-mer frequency, TF over GST control)
binding signal (ETV2): 1.43 fold enrichment (6-mer frequency, TF over GST control)
binding signal (ELF3): 1.57 fold enrichment (6-mer frequency, TF over GST control)
binding signal (CRX): 2.47 fold enrichment (6-mer frequency, TF over GST control)
binding signal (ETV1): 1.51 fold enrichment (6-mer frequency, TF over GST control)
